RORg inh: inhibitors of mouse ROR gamma transcriptional activity; P51450; Drosophila S2 Gal4-RORgamma UAS-luciferase reporter, 20 h; Potency, µM (titrated, usually from 53.6 µM), inactives show at the top dose activity change, negative = inhibition, actives largely listed as inhibitors; 310,000 compounds, 5.4% hits; also: potency is read from the fitted curve at half-maximal effect; % is scaled to controls: 0 for no effect and ±100 for the full control effect; nearly all actives have a fitted effect of over 60% in size
Target sequence (P51450 whole entry, looked up, the tested form may be a part): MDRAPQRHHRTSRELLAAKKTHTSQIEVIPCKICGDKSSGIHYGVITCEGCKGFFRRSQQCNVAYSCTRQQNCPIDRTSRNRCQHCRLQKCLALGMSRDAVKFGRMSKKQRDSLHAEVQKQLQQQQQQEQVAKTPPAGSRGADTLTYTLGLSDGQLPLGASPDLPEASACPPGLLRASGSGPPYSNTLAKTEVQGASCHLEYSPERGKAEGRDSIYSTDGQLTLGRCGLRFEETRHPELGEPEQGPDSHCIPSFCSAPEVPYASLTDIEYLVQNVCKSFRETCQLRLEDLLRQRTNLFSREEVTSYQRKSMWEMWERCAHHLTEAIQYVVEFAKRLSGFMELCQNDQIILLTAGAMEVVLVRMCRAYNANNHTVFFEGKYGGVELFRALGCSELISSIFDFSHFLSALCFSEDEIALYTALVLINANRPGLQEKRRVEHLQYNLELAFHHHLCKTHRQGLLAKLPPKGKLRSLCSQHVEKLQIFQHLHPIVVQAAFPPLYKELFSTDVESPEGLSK
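Stably transfected Drosophila Schneider cells are the test system, with ROR gamma fused to Gal4 and luciferase under UAS control; luminescence is read after 20 hr of 700 uM copper sulfate induction at ambient temperature.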
a7 integrin act: integrin-mediated muscular dystrophy alleviation activation | alpha7betagal myoblasts, beta-gal FDG fluorescence, 48 h | Potency, µM (top dose mostly 38.3 µM), without a hit: at the top dose activation, usual class: activators | 350,000 compounds, 0.064% hits;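 also: potency is read from the fitted curve at half-maximal effect; 100% = response of the positive control SU9516; nearly all actives have a fitted effect of over 60% in size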
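Alpha7betagal+/- myoblasts (passage 13) were plated 16-24 hr, then exposed to compounds (1:260 dilution of DMSO stock) for 48 hours at 37C. After MPER lysis, β-galactosidase reporter activity was read as FDG fluorescence (ex 480/em 540) after 30 minutes.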
Giardia killer: Giardia lamblia killing. 340,000 compounds, 0.15% hits. activity change, % at 7.66 µM, hits read low. Giardia lamblia trophozoite viability. AID 540267; in the data active = activity change below about -80%; inconclusive = between about -30% and that limit;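 also: parasites exposed to compound for two days anaerobically before the ATP read; % is scaled to controls: 0 for no effect and ±100 for the full control effect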
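Giardia trophozoites, 100 cells per well, were exposed to compounds for 48 hrs at 37 deg C under anaerobic conditions; viability was then read as ATP content by bioluminescence after 15-30 min at room temperature.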
Gal4-VP16 FLuc: inhibits Gal4-VP16 luciferase reporter, ROR gamma counter-screen; Drosophila S2 Gal4-VP16 UAS-luciferase, luminescence, 20 h; Potency, µM (top dose mostly 53.6 µM), without a hit: top-dose activity, negative = inhibition, actives largely listed as inhibitors; 310,000 compounds, 3.5% hits;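 also: Gal4-VP16 expression switched on by copper sulfate through the metallothionein promoter; potency is read from the fitted curve at half-maximal effect; % is scaled to controls: 0 for no effect and ±100 for the full control effect; nearly all actives have a fitted effect of over 50% in size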
ERG-DNA inh: inhibitors of human ERG Ets domain-DNA interaction; P11308; 370,000 compounds, 0.028% hits; AID 624246; Potency, µM (doses to about 76.9 µM), without a hit: top-dose FP activity, negative = inhibition, most hits filed as inhibitors; fluorescence polarization, His-ERG Ets domain / labelled DNA; active = well fitted inhibition curve with a large enough effect in the polarisation, with a control signal flat; inconclusive = small, poorly fitted or top-dose-only effect, or effect the other way, or a change in a side signal; inactive = no such curve, though single readings can be large or run the other way; the % refers to the polarisation;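 also: polarization taken with two DNA probes labelled with fluorescein and Texas red; potency is read from the fitted curve at half-maximal effect; % of control where 0% means no effect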
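His-tagged ERG Ets domain (1 uM in the protein solution; 300mM KCl, 50mM Tris-HCl, 1mM EDTA, 1mM DTT, pH 7.5) received compound, then a probe mix of 5 nM fluorescein-DNA and 100nM Texas-615-DNA. Fluorescence polarization was read for both dyes.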
Active calls of the source: *; ? = inconclusive; · = no result shown; [ ] = remark or other dose. This is one part of a sample in which hits are shown more often than they occur. Unless noted, calls follow the shape of the dose curve; as a rule, active = well fitted curve in the direction sought with a large enough effect; inconclusive = small, poorly fitted or top-dose-only effect, or another doubt; inactive = no such curve, though single readings can be large; an effect the other way counts as inactive or inconclusive.

SMILES | RORg inh | a7 integrin act | Giardia killer | Gal4-VP16 FLuc | ERG-DNA inh
CNC(=O)c1[nH]cnc1C(=O)Nc1ccc(OC)cc1 | 5.62µM* | 26.2% | -12.9 | -69.7% | -0.3%
O=C(Nc1nc2ccc(F)cc2s1)c1ccccn1 | 0.708µM* | -53.3% | -29.2 | 1.58µM* | -0.7%
CC(C)CO/N=C1/C[C@@H](O)[C@@H](O)[C@@H]2[C@@H]3C(=O)N(Cc4ccc5c(c4)OCO5)C(=O)[C@H]3CC[C@H]12 | -0.3%[10 µM] | · | · | 1.0%[10 µM] | ·
CCOC(=O)c1c(NC(=O)CSc2cn(CCNC(=O)c3ccccc3OC)c3ccccc23)sc2c1CCCC2 | · | · | · | · | 0.9%
Cc1cc(C)n(-c2nc(SCCN(C)C)c3c4c(sc3n2)COC(C)(C)C4)n1 | 5.01µM* | -60.0% | -7.1 | 7.08µM* | -12.1%
COc1cc(-c2n[nH]c(=S)n2-c2ccc(C)cc2)cc(OC)c1OC | 14.8% | ? | 1.0 | 0.0% | 9.4%
CC(=O)c1cccc(NC(=S)N2c3ccccc3CC2C)c1 (centres undefined) | ? | -31.0% | 33.3 | 1.4% | 4.7%
CN(C)c1ccc(C(=S)Nc2ccccc2)cc1 | 12.6µM* | 0.0% | -22.0 | ? | 11.8%
CCN(c1ccccc1)S(=O)(=O)c1ccc(NN)nc1 | · | -40.3% | 34.7 | · | 5.2%
COC(=O)/C(=C/c1c[nH]c2ccccc12)[N+](=O)[O-] | ? | -16.3% | 4.3 | 20µM* | ·
CC(C)C[C@H](NC(=O)[C@H](CCCCN)NC(=O)CNC(=O)[C@H](CC(C)C)NC(=O)[C@@H](NC(=O)[C@@H]1CSSC[C@H](N)C(=O)N[C@@H](CO)C(=O)N[C@@H](CC(N)=O)C(=O)N[C@@H](CC(C)C)C(=O)N[C@@H](CO)C(=O)N[C@@H]([C@@H](C)O)C(=O)N1)C(C)C)C(=O)N[C@@H](CO)C(=O)N[C@@H](CCC(N)=O)C(=O)N[C@@H](CCC(=O)O)C(=O)N[C@@H](CC(C)C)C(=O)N[C@@H](Cc1cnc[nH]1)C(=O)N[C@@H](CCCCN)C(=O)N[C@@H](CC(C)C)C(=O)N[C@@H](CCC(N)=O)C(=O)N[C@H](C(=O)N[C@@H](Cc1ccc(O)cc1)C(=O)N1CCC[C@H]1C(=O)N[C@@H](CCCNC(=N)N)C(=O)N[C@H](C(=O)N[C@@H](CC(N)=O)C(=O)N[C@H](C(=O)NCC(=O)N[C@@H](CO)C(=O)NCC(=O)N[C@H](C(=O)N1CCC[C@H]1C(N)=O)[C@@H](C)O)[C@@H](C)O)[C@@H](C)O)[C@@H](C)O | 6.8% | · | · | -5.4% | ·
N=C1SCC(=O)N1c1ncc(Cc2ccccc2Cl)s1 | 126µM* | -46.6% | 3.0 | 0.708µM* | -2.8%
C=C1C(=O)OC2C[C@@]3(C)CCCC(C)C3=CC12 (some centres undefined) | 10µM* | · | · | ? | ·
CC(=O)N1c2ccc(Cl)cc2C2C=CCC2C1c1cccc2ccccc12 (centres undefined) | ? | -16.1% | 13.6 | 22.4µM* | -2.2%
O=C(CC(Nc1cccc(Cl)c1Cl)C(=O)OCC(=O)c1cccs1)c1ccccc1 (centres undefined) | 19.7% | -23.5% | -5.5 | -10.1% | ·
Cc1sc(NC(=O)CN2CCCC2)nc1-c1ccc2c(c1)CCN2C(=O)c1cccc(F)c1 | 11.2µM* | -76.7% | -8.0 | ? | -2.5%
COc1cc(N/N=C(\C)c2ccc(O)c(C)c2)nc(-c2ccccc2)n1 | 24.3% | -34.4% | -9.2 | -26.9% | 1.7%
COc1ccc(/C=N/Nc2nc(N3CCCC3)nc(N3CCCC3)n2)cc1 | 5.01µM* | -26.1% | 13.7 | ? | -10.8%
Cc1nc(CN(C)C(=O)c2cc(COc3ccc4ncccc4c3)on2)cs1 | ? | -39.1% | 4.1 | 6.31µM* | 1.7%
COc1ccc(OC)c(S(=O)(=O)NCCc2sc(C)nc2C)c1 | · | · | · | · | -5.5%
OB(O)c1ccc(B(O)O)cc1 | -2.9% | · | 2.9 | 0.5% | ·
CCc1cccc(NC(=O)Cn2c(=O)n(-c3ccccc3C)c(=O)c3c2c2cc(C)ccc2n3C)c1 | · | · | · | · | -0.9%
Cc1cc(C)cc(NC(=S)NCc2cccs2)c1 | 2.24µM* | -33.0% | -12.4 | 11.2µM* | -14.6%
CCN1CCN(C(=O)CCc2nnc3ccc(N4CCC5(CC4)OCCO5)nn23)CC1 | -31.9% | 0.0% | -16.9 | -10.3% | 1.7%
FC(F)(F)c1ccccc1-c1nc(Nc2ccncc2)c2ccccc2n1 | 11.2µM* | · | · | ? | ·
SMILES | RORg inh | a7 integrin act | Giardia killer | Gal4-VP16 FLuc | ERG-DNA inh
CCc1ccc(NC(=S)N(Cc2ccc(Cl)cc2)Cc2ccc(C(=O)O)cc2)cc1 | 31.2% | 6.4% | 12.2 | -9.7% | -1.9%
CC1(C)Cc2nc3oc4c(=O)n(CC(=O)Nc5ccccc5)cnc4c3cc2CO1 | 30.2% | -15.9% | -14.8 | 2.5% | -1.6%
CNC(=S)N(CCc1c(C)[nH]c2ccc(OC)cc12)Cc1cc(OC)c(OC)c(OC)c1 | 16.9% | 23.0% | -0.7 | -7.6% | -4.7%
COc1ccc(NC(=S)NCc2ccccn2)cc1OC | ? | 2.9% | -3.6 | ? | -7.4%
CCOc1ccc(-c2csc(NC(=O)CSC3=NC(=O)CN3C(C)=O)n2)c2ccccc12 | 11.2µM* | ? | 2.2 | 7.94µM* | 8.0%
COc1ccc(/C=N\Nc2ccccn2)c(OC)c1 | ? | 42.5% | -10.4 | ? | -3.4%
Cc1cnc(CNc2ncncc2-c2ccccc2C(F)(F)F)cn1 | 1.9% | · | · | -5.2% | ·
S=C(Nc1ccc(Nc2ccccc2)cc1)NC1CCCCCC1 | 1.26µM* | -69.4% | 22.2 | ? | 0.6%
O=C1CC(SCc2nc3ccccc3[nH]2)C(=O)N1c1ccc(F)cc1 (centres undefined) | ? | -9.2% | -0.9 | ? | -2.6%
CCOc1ccc(C(=O)Nc2nnc(C3=COCCO3)o2)cc1 | 2.51µM* | 18.4% | -5.6 | 1µM* | -8.9%

Screening data (PubChem BioAssay)
